“And” between values parts separate entries of the source, which are not always exact repeats. Equal values may be shown once. The source made the active and inactive calls. The call rests on the fitted dose curve.
Test: qHTS drug screen for cell cycle checkpoint inhibitors in PARPi-resistant BRCA-mutant ovarian cancer cell lines. (AID 1963452)
Conditions: PEO1/OlaR viability, CellTiter-Glo luminescence, 96 h; for Z-AUC: stronger effect = lower value
Procedure, shortened: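 PEO1, PEO4 and PEO1/OlaR ovarian cancer cells, 600 per well, exposed 96 h at 37C to a dilution series. Viability read by CellTiter-Glo luminescence, normalized to DMSO and empty wells; activity summarized as Z-AUC.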

[1] = measured here: PEO1 parental Z-AUC
Potency means the concentration at half of the fitted maximal effect.

Row | Compound | Z-AUC | Z-AUC [1] | Z-AUC (measured here: PEO4 Z-AUC) | Potency
1 | Fc1ccc(-c2nc(-c3ccccc3F)[nH]c2-c2ccncc2)cc1 | 0.595 (inactive) | -0.0932 | 0.278 | 
2 | CCC(CC)C(c1ccc(Nc2nc3ccccc3s2)cc1)n1cncn1 (stereo unspecified) | 0.298 (inactive) | 0.98 | 0.959 | 
3 | O=C1Nc2nc(-c3c(O)cccc3OCC3CC3)cc([C@@H]3CCCNC3)c2CO1 | 0.934 (inactive) | 0.63 | 0.451 | 
4 | Cc1c(F)ccc(C(=O)Nc2cc([N+](=O)[O-])ccc2N2CCN(C)CC2)c1Cl | 0.532 (inactive) | 0.409 | -0.0381 | 
5 | Cc1c[nH]c2ncnc(N3CCC(CN)(C(=O)Nc4cccc(OC(=O)N(C)C)c4)CC3)c12 | -0.731 (inactive) and 0.531 (inactive) | -0.27 and -0.244 | -0.694 and 1.07 | 
6 | O=C(c1c(F)ccc(NS(=O)(=O)N2CC[C@@H](F)C2)c1F)c1c[nH]c2ncc(-c3cnc(C4CC4)nc3)cc12 | -0.0874 (inactive) | 0.401 | 0.486 | 
7 | CC[C@@H](C)Nc1cc(C(=O)NC2CC3CC[C@@H](C2)N3c2ccc(C(=O)C3CC3)cn2)c(C)cc1C(N)=O (stereo partly specified) |  | -1.88 | -1.25 | 219 nM (active)
8 | COc1cccc(-c2cc(F)ccc2C2Cc3nc(N)nc(C)c3C(=O)N2)n1 (stereo unspecified) | -1.35 (inactive) | -1.35 | -0.552 | 
9 | CC(C)(C)Sc1c(CC(C)(C)C(=O)O)n(Cc2ccc(Cl)cc2)c2ccc(OCc3ccc4ccccc4n3)cc12 | 1.37 (inactive) | 0.865 | 0.962 | 
10 | Cn1ncnc1[C@H]1c2n[nH]c(=O)c3cc(F)cc(c23)N[C@@H]1c1ccc(F)cc1 | 0.447 (inactive) | -1.15 | -0.329 | 
11 | COc1ccc(Cl)c(Nc2ncnc3cc(OCC4CCN(C)CC4)c(OC)cc23)c1 | -1.39 (inactive) | -0.765 | -1.02 | 
12 | CCCc1cc(C)[nH]c(=O)c1CNC(=O)c1cc(-c2ccnc(N3CCN(C)CC3)c2)cc2c1cnn2C(C)C | -1.33 (inactive) | -1.11 | -1.01 | 

Source: PubChem BioAssay (NCATS)
